# Results reported in PubChem BioAssay (NCI).
# The panel holds about 83,000 compounds, 20% with a hit somewhere; the sample as a whole holds those more often.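 Plates (96-well) were seeded with cells, treated with compound at one concentration, and incubated for 48 hours before percent growth was determined.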 A number with no mark means an inactive call. Active and inactive are the calls of the source.
# Tested on: U251 CNS
# Test: NCI-60 one-dose screen, 48 h (100 = growth as untreated, 0 = no growth, -100 = all killed)
# Details: 10 µM
# Description: Growth inhibition of the U251 human tumor cell line is measured as a screen for anti-cancer activity. Cells are grown in 96 well plates and exposed to the test compound for 48 hours. Compounds are tested at a single concentration, which is 10^-5 M for most compounds. The reported endpoint is percent growth (GI% or GIPRCNT), where numbers from 0 - 100% represent growth inhibition, and numbers from -100% - 0 represent cell death. For example, a value of 40 represents 60% growth inhibition. A value of 0 means no net growth occurred over the course of the experiment. A value of -40 indicates 40% of cells at the beginning of the experiment died by the end of the experiment. A value of -100 means all cells are dead at the end of the experiment.
# NCI-60 Human Tumor Cell Lines Screen was performed using the standard one-dose NCI protocol, which is described in more detail at https://dtp.cancer.gov/discovery_development/nci-60/default.htm.
# Compounds with GIPRCNT values below 10 were considered active. Activity score was based on GIPRCNT using the following formula: […]
# Score is 0 for GIPRCNT values of 100 or above, 50 for GIPRCNT values of 0, and 100 for GIPRCNT values of -100.
row,Compound,growth
1,O=C(/C=C/c1ccc(F)cc1)c1nc2ccccc2n1Cc1ccc(Br)cc1,-91.8% (active)
2,C[C@H]1[C@@H](CC(=O)N[C@@H](Cc2coc3ccccc23)B(O)O)O[C@@H]2OC3(C)CC[C@H]4[C@H](C)CC[C@@H]1[C@@]24OO3,-14.3% (active)
3,C#CCCCN(CCNc1ccnc2cc(Cl)ccc12)C(=O)CCC(=O)O[C@@H]1O[C@@H]2OC3(C)CC[C@H]4[C@H](C)CC[C@@H]([C@H]1C)[C@@]24OO3,45.7%
4,CC[C@]12C=CCN3CC[C@@]4(c5ccc(OC)cc5N(C)[C@H]4[C@@](O)(C(=O)OC)[C@@H]1OC(=O)CCCC[P+](c1ccc(C)cc1)(c1ccc(C)cc1)c1ccc(C)cc1)[C@@H]32,-93.6% (active)
5,O=C(/C=C/c1ccc(F)cc1)c1nc2ccccc2n1Cc1ccc(F)cc1,-56.3% (active)
6,C[C@H]1[C@H](OC(=O)CCC(=O)N(CCCc2cn(-c3ccc(CN4CCOCC4)cc3)nn2)CCNc2ccnc3cc(Cl)ccc23)O[C@@H]2OC3(C)CC[C@H]4[C@H](C)CC[C@@H]1[C@@]24OO3,13.3%
7,CC[C@]12C=CCN3CC[C@@]4(c5ccc(OC)cc5N(C)[C@H]4[C@@](O)(C(=O)OC)[C@@H]1OC(=O)CCC[P+](c1ccc(F)cc1)(c1ccc(F)cc1)c1ccc(F)cc1)[C@@H]32,18.5%
8,COc1cc(OC)c(S(=O)(=O)N(CCCl)CCCl)cc1C(=O)/C=C/c1ccc(C)cc1,-2.54% (active)
9,CN(C)CCc1cn(C2CCC2)c2cccc(O)c12,65.7%
10,COP(=O)(CC(F)(F)C(F)(F)F)OC,81.7%
11,C#CC[Se]C(=O)c1ccc(C(=O)[Se]CC#C)s1,44.7%
12,CC(C)C[C@H](NC(=O)CNC(=O)C[C@H]1O[C@@H]2OC3(C)CC[C@H]4[C@H](C)CC[C@@H]([C@H]1C)[C@@]24OO3)B(O)O,13.7%
13,COc1ccc(/C=C/C(=O)c2nc3ccccc3n2Cc2ccc(Br)cc2)cc1,50.2%
14,C[C@H]1[C@H](OC(=O)CCC(=O)Nc2cnccn2)O[C@@H]2OC3(C)CC[C@H]4[C@H](C)CC[C@@H]1[C@@]24OO3,42.6%
15,COC(=O)C[C@](O)(CCC(C)C)C(=O)O[C@@H]1C(OC)=C[C@]23CCCN2CCc2cc4c(cc2[C@H]13)OCO4,-27.3% (active)
16,O=C([Se]C1C=CCCC1)c1ccc(C(=O)[Se]C2C=CCCC2)s1 (stereo not given),-88% (active)
17,CC(=O)Oc1ccccc1C(=O)[Se]C(=NC(C)C)NC(C)C,-87.8% (active)
18,O=C(NC([Se])=NC1CCCCC1)c1ccccc1,49.2%
19,O=C(/C=C/c1cccc(Br)c1)c1nc2ccccc2n1Cc1ccc(Br)cc1,-83.3% (active)
20,O=C(/C=C/c1ccc(Br)cc1)c1nc2ccccc2n1Cc1ccc(Br)cc1,-86.3% (active)

row,Compound,growth
1,CC(C)N=C([Se])NC(=O)c1ccccc1,-59.4% (active)
2,CCC[Se]C(=O)c1ccc(C(=O)[Se]CCC)s1,-60.4% (active)
3,CCOP(=O)(OCC)C(NC(C)=O)C(=O)SCCN (stereo not given),106%
4,CC(=C\C(=O)Oc1ccc2c3c1OC1C(O)CCC4(O)C(C2)N(CC2CCC2)CCC314)/C=C1\CCCc2ccccc21 (stereo not given),47.4%
5,C=CC[Se]C(=O)c1cncc(C(=O)[Se]CC=C)c1,-72.9% (active)
6,Cc1c2oc3c(C)ccc(C(=O)N[C@@H]4C(=O)N[C@H](C(C)C)C(=O)N5CCC[C@H]5C(=O)N(C)CC(=O)N(C)[C@@H](C(C)C)C(=O)OC4C)c3nc-2c(C(=O)N[C@@H]2C(=O)N[C@H](C(C)C)C(=O)N3CC(=O)C[C@H]3C(=O)N(C)CC(=O)N(C)[C@@H](C(C)C)C(=O)OC2C)c(N)c1=O (stereo not given in full),1.58% (active)
7,CC1=C2C(=C[C@@](C)(COP(=O)(Oc3ccccc3)Oc3ccccc3)[C@@H]2O)C(=O)[C@@](C)(O)C12CC2,-43.4% (active)
8,CC[C@]12C=CCN3CC[C@@]4(c5ccc(OC)cc5N(C)[C@H]4[C@@](O)(C(=O)OC)[C@@H]1OC(=O)CCC[P+](c1ccc(C)cc1)(c1ccc(C)cc1)c1ccc(C)cc1)[C@@H]32,-91.2% (active)
9,COC(=O)CCn1c(-c2ccc(-n3cc(-c4ccc(O[C@H]5O[C@@H]6OC7(C)CC[C@H]8[C@H](C)CC[C@@H]([C@H]5C)[C@@]68OO7)cc4)nn3)cc2)nc2ccccc21,32.5%
10,COc1cc2cc(C(=O)N3C[C@@H](CCl)c4c3cc(OC(=O)N3CCN(C)[C@@H]5CSSC[C@@H]53)c3ccccc43)[nH]c2c(OC)c1OC,7.22% (active)
11,COCCOCCOCCOc1ccc(-n2cc(-c3ccc(O[C@H]4O[C@@H]5OC6(C)CC[C@H]7[C@H](C)CC[C@@H]([C@H]4C)[C@@]57OO6)cc3)nn2)cc1,73%
12,Cc1ccc2[nH]c(=S)n(-c3ccc(F)cc3)c(=O)c2c1,102%
13,CCOP(=O)(CC(F)(F)C(F)(F)F)OCC,73.7%
14,COc1cc2cc(C(=O)N3C[C@@H](CCl)c4c3cc(OC(=O)N3CCN(C)[C@@H]5CSSC[C@H]53)c3ccccc43)[nH]c2c(OC)c1OC,-14.6% (active)
15,O=C(/C=C/c1ccccc1)c1nc2ccccc2n1Cc1ccc(F)cc1,-73.6% (active)
16,COC(=O)C[C@](O)(CCC(C)C)C(=O)O[C@H]1C(OC)=C[C@@]23CCCN2CCc2cc4c(cc2[C@@H]13)OCO4,-25.2% (active)
17,CC[C@@]12CC(C(=O)OC)=C3Nc4cc5c(cc4[C@@]34CCN(C[C@H]3O[C@H]31)[C@@H]24)[C@@H]1[C@H](O5)[C@@H](O)[C@@]2(CC)CC(C(=O)OC)=C3Nc4cc(OC)ccc4[C@@]34CCN1[C@@H]24,17.2%
18,COc1cc(OC)c(S(=O)(=O)N(CCCl)CCCl)cc1C(=O)/C=C/c1cc(OC)c(OC)c(OC)c1,-79.6% (active)
19,CC1=C(CCC=O)C2=C(C)C3(CC3)[C@@](C)(O)C(=O)C2=C1,-99.6% (active)
20,CC(=O)Oc1ccccc1C(=O)NC([Se])=NC1CCCCC1,24.2%
